High-throughput results (PubChem BioAssay)
Shown are actives, neighbours in structure and some others; about 0.67% of the full set was active somewhere.
Rin1-Abl PPI inh: human Rin1-Abl interaction inhibition. TR-FRET Rin1/Abl binding, biochemical. 360,000 tested, 0.4% active. AID 588664. inhibition, % at 7.35 µM. P00519+Q13671; in the data active means inhibition above about 5%, passing the limit was not always enough
NPR2 activator: GC-B (human) receptor activation; P20594; HEK293-GC-B cells, CNP EC30, cGMP TR-FRET; 0% at EC30 CNP, 100% saturating CNP; activation, % at 10 µM; 370,000 tested, 0.11% active; AID 1920062;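 active means activation at 10 µM reaching about 35% in either raw or pattern-adjusted values, limit read from the data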
Target sequence (P20594 whole entry, looked up): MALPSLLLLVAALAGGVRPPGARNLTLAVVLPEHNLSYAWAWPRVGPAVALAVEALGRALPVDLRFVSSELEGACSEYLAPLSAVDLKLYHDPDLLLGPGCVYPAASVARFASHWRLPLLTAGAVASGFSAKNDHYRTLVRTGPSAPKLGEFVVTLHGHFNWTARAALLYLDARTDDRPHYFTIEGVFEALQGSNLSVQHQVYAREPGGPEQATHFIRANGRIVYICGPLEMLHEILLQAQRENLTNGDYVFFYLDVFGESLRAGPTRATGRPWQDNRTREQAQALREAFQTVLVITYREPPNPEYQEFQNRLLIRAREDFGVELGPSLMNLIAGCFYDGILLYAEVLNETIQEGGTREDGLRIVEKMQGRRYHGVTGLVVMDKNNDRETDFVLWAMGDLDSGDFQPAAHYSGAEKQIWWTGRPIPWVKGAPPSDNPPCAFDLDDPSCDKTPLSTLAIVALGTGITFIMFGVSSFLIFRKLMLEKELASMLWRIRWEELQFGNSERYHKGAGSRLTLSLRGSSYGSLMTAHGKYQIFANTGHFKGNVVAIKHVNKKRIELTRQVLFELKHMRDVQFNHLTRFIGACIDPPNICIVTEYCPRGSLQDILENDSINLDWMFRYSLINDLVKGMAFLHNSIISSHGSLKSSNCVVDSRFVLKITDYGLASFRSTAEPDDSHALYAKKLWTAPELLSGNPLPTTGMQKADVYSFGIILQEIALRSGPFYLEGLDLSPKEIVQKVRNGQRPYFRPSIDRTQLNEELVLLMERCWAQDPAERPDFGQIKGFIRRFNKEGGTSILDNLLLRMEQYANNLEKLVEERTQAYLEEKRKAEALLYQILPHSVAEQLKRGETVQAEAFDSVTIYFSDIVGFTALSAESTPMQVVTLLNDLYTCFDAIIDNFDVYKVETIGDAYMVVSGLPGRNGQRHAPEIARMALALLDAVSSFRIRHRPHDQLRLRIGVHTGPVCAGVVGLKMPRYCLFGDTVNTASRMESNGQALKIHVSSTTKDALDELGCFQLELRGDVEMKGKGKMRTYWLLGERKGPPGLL
CaV13 FRET inh: Primary screen for inhibitors of IQ motif and Ca2+-dependent inactivation inhibitor domain binding in CACNA1D, Förster resonance energy transfer in living cells, …. HEK cells, CFP/YFP FRET ICDI-IQ, plate reader, 10 min; percent FRET-ratio fall versus neutral wells. inhibition, % at 12.3 µM. 340,000 tested, 0.098% active;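 active means mean replicate inhibition of at least 30% and at least 1% of replicates passing that level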;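 further: 0% = median of the neutral control wells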
GC-A act: GC-A (human) enzyme activation. P16066. HEK293 GC-A cells, cGMP TR-FRET, EC30 ANP; 0% at EC30 ANP, 100% saturating ANP. activation, % at 10 µM. 370,000 tested, 0.14% active. AID 1671463; in the data active means activation above about 40%
Numbers without * were called inactive; u = inconclusive; x = no result shown; + = active, no number.

SMILES	Rin1-Abl PPI inh	NPR2 activator	CaV13 FRET inh	GC-A act
CCN(CC)CCCNC(=O)CC1Oc2ccccc2NC1=O (stereo not drawn)	x	-4	x	-2
CCCOc1ccc(/C=c2\sc3ncnn3c2=O)cc1	2	-2	-20	69*
C[C@H](O)[C@@H]1CN2CCc3ccc(-c4ccc5c(c4)OCO5)cc3[C@@H]2C[C@@H]1N(C)CC1CCCCC1	x	-5	x	-3
O=C1C2C3C=CC([C@@H]2C(=O)N1Cc1cccnc1)C31CC1 (stereo partly drawn)	1	1	-5	1
N#CCCN1CCN(C(=S)c2ccc(-c3cc(Cl)ccc3Cl)o2)CC1	1	97*	-4	4
COc1ccc(S(=O)(=O)N2CCCCCC2)cc1NC(=O)CN(C)Cc1ccc2c(c1)OCO2	-1	61*	-5	41*
O=[N+]([O-])c1ccc(N/N=C/c2cccc(O)c2O)c(S(=O)(=O)N2CCOCC2)c1	1	1	-13	-2
CC(=O)Nc1cc(C)c2nc(NC(C)=O)sc2c1	-3	1	-3	-1
CCN1C(=O)N/C(=C/c2ccc(C)o2)C1=O	0	-3	-5	6
CCOC(=O)c1c2ccc(OCC(=O)NN)cc2n2ccccc12	0	-9	+	5
COc1ccc(-c2[nH]ncc2N=Nc2ccccc2)cc1	0	12	-4	2
CC/C(C)=N\Nc1nc(-c2cc3cc(OC)ccc3oc2=O)cs1	-3	-14	+	0
O=C(CCCCC(=O)NCCCc1ccccc1)NCCCc1ccccc1	2	1	u	-3
CCCCCCCCN1C(=O)[C@@H](CC(=O)NCCCOCCCC)C[C@@]2(C(=O)OC)C1=C[C@H](COCc1ccccc1)O[C@@H]2C	x	-2	x	-9
CC(C)CCN1C(=O)c2cccc3c(N)ccc(c23)C1=O	-18	4	+	11
CCCCC(=O)c1ccc(O)cc1	4	3	-8	3
CCOc1cc(/C=C2/C(=O)ON=C2C)ccc1OCc1ccc(F)cc1	6	35*	-7	42*
CCCC1CCC2(CCC(=O)N2CCOC)CC1 (stereo not drawn)	x	-11	x	3
Cc1ccc(S(=O)(=O)NCC(=O)N2CCN(c3ccccn3)CC2)cc1C	x	-4	x	-11
C#CCOCCOCCOCCNc1nc(N2CCN(C(=O)CCCCCCCCCCNC(=O)Cn3cc(CCCCCN)nn3)CC2)nc(N2CCN(C(=O)CCCCCCCCCCNC(=O)[C@@H]([C@H](C)O)n3cc(C)nn3)CC2)n1	11*	x	x	x
COc1ccc(S[C@]2(C(=O)N(C)C)CC(=O)N(C(=O)C3CC3)[C@@H]2c2ccc(OC)cc2)cc1	x	-10	x	-7
Cc1sc(NC(=O)c2cccc(N3C(=O)CCC3=O)c2)nc1-c1ccccc1	-3	-7	-6	77*
CCOC(=O)C1CCCN(S(=O)(=O)c2cc3c(cc2Br)CCN3C(=O)CC)C1 (stereo not drawn)	x	-2	x	-1
O=C(O)c1cc2ccc(O)cc2oc1=O	-5	5	14	10
COC(=O)[C@H](C(C)C)N(Cc1cn(CC2CCCCC2)nn1)S(=O)(=O)c1ccc(F)cc1Br	x	-1	x	2
SMILES	Rin1-Abl PPI inh	NPR2 activator	CaV13 FRET inh	GC-A act
CCOC(=O)CNCCC(=O)c1ccc(Br)cc1	-2	-9	-7	49*
O=C(NCc1ccc(C(=O)N2CCOCC2)cc1)c1cccc(Br)c1	x	7	x	1
O=[N+]([O-])c1cccc(-c2n[nH]c(=S)n2-c2ccc(Br)cc2)c1	3	0	55*	2
C=CCN1C(=O)[C@@H](CC(=O)N2CCN(C(=O)OCC)CC2)[C@]2(C(=O)OC)CCCCC=C12	x	8	x	2
Cc1nnc(N2CCCC(C(=O)NCc3ccc(OC(C)C)cc3)C2)c2nn(-c3ccccc3)c(C)c12 (stereo not drawn)	32*	-10	-3	-5
C#CCOCCOCCOCCNc1nc(N2CCN(C(=O)CCCCCCCCCCNC(=O)[C@H]([C@@H](C)CC)n3cc(CCCCN=C(N)N)nn3)CC2)nc(N2CCN(C(=O)CCCCCCCCCCNC(=O)[C@@H]([C@H](C)O)n3cc(C)nn3)CC2)n1	14*	x	x	x
CCOC(=O)c1[nH]cnc1N=Nc1c(O)ccc2ccccc12	-3	38*	-22	36
Cc1ccc(NC(=O)Nc2ccc3c(c2)[C@]2(CC(=O)N(CC(C)C)C2c2ccccc2)C(=O)N3C)cc1Cl (stereo partly drawn)	x	11	x	-5
